# Experimental data taken from PubChem BioAssay AID1852 (Sanford-Burnham Center for Chemical Genomics, 2009).
# About 1,100 (44%) of roughly 2,500 compounds were called active.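 How the source made its calls: active means inhibition above 50% at 4 µM in the single-point screen; inactive means inhibition of 50% or less.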 The set was probably picked from earlier hits. The list shows a part of the results.
# Assay: blockers of TNF-a NF-kB luciferase induction – cell-based, HEK293T NF-kB-Luc, luminescence, selectivity assay for NOD1/NOD2 signaling inhibitor project, primary screen (AID 1852)
# Conditions: TNF-a induced, 14 h, at 4 µM, stronger effect = higher value
row,SMILES,inhibition
1,C#Cc1ccc([C@@H]2C=C(C(=O)N3CCN(Cc4ccccc4)CC3)O[C@H](OCCCCO)C2)cc1,61.3% (active)
2,CS(=O)(=O)c1ccc(S(=O)CC(=O)OCc2ccccc2)c([N+](=O)[O-])c1 (stereo unspecified),50.2% (active)
3,O=[N+]([O-])c1cc([N+](=O)[O-])c2oc(-c3ccccc3)c(Br)c2c1O,66% (active)
4,C=CCN(c1ccccc1OC)S(=O)(=O)c1ccc(Cl)c(C(=O)Nc2ccc(N3CCOCC3)cc2)c1,25.4% (inactive)
5,Cc1sc2ncnc(N3CCN(S(=O)(=O)c4ccc(F)cc4)CC3)c2c1C,15% (inactive)
6,CCN(CC)c1ccc(/C=C/c2cccc[n+]2C)c(OC)c1,66.8% (active)
7,CCN(CC)S(=O)(=O)c1ccc(N2CCOCC2)c(NC(=O)c2cc([N+](=O)[O-])ccc2Cl)c1,-28.1% (inactive)
8,CC(C)(C)c1ccc(-c2noc(CCC(=O)Nc3cccnc3)n2)cc1,71.6% (active)
9,CC(=O)Nc1ccc2nc(NC(=O)c3ccc([N+](=O)[O-])s3)sc2c1,19.3% (inactive)
10,COc1ccccc1OCCCOc1cccc(/C=C2\SC(=O)NC2=O)c1,3.3% (inactive)
11,O=C(Nc1ccc(S(=O)(=O)N2CCCCC2)cc1)c1ccc(CN2CCOCC2)cc1,73.2% (active)
12,O=C(Nc1cc(S(=O)(=O)Nc2ccccc2Cl)ccc1O)c1cc2c(s1)CCCC2,36.1% (inactive)
13,Cn1c(=O)[nH]c(=O)c2c1nc([N+](=O)[O-])n2Cc1ccccc1,104% (active)
14,Cc1ccc(NC(=O)CSc2nn(-c3ccccc3)c(=S)s2)cc1S(=O)(=O)N(C)C,72.3% (active)
15,O=C(Nc1sc2c(c1C(=O)O)CCCC2)c1ccc(Cl)cc1,29.8% (inactive)
16,O=C1/C(=C\c2cccnc2)CN(Cc2ccccc2)C/C1=C\c1cccnc1,107% (active)

row,SMILES,inhibition
1,CCN1/C(=C/c2ccc3cccc(C)c3[n+]2CC)Sc2ccccc21,61.9% (active)
2,O=C(COC(=O)c1ccccc1C(=O)c1ccc(Cl)c([N+](=O)[O-])c1)NC1CCCCCC1,27.6% (inactive)
3,Cc1ccc(C)c(N2CCN(C(=O)C34CC5CC(C3)CC(n3nnc(C)n3)(C5)C4)CC2)c1,25.2% (inactive)
4,c1csc(CCNc2ncnc3sc4c(c23)CCC4)c1,62.9% (active)
5,CCOC(=O)N1CCN(C(=O)c2ccc([N+](=O)[O-])cc2Cl)CC1,43% (inactive)
6,O=C(CN1CCN(CCC(=O)Nc2ccccc2F)CC1)Nc1ccc(Cl)cc1,2% (inactive)
7,O=C(Cc1ccc(Cl)cc1Cl)Nc1ccncc1Cl,50% (active)
8,O=C(Nc1nnc(C2CC2)s1)c1cccc(S(=O)(=O)N2CCc3ccccc32)c1,9.3% (inactive)
9,O=C(Nc1ccc(S(=O)(=O)N2CCCCC2)cc1)c1ccc(CN2CCc3ccccc3C2)cc1,59% (active)
10,Cc1noc2ncnc(N3CCN(c4cccc(Cl)c4)CC3)c12,19% (inactive)
11,CN1C(=O)/C(=C/c2ccccc2Cl)Sc2ccc(C(=O)N3CCCC3)cc21,89% (active)
12,COc1ccccc1NS(=O)(=O)c1cccc(-n2c(O)c(C=Nc3ccccc3C(=O)O)c3ccccc3c2=O)c1,69% (active)
13,Cn1nccc1C(=O)NC1CCCc2c1cnn2-c1ccc(C(C)(C)C)cc1 (stereo unspecified),72.8% (active)
14,CN(Cc1ccccc1)C1=CC(=[N+]2CCCCC2)CC(C)(C)C1,58.1% (active)
15,O=C(Nc1ccc(F)cc1)c1ccc(CN2CCc3ccccc3C2)cc1,87.4% (active)
